The source of these data is PubChem BioAssay (NCI).

Experiment in all cases: NCI-60 one-dose screen, 48 h (100 = growth as untreated, 0 = no growth, -100 = all killed)
One assay relates to NCI-H23 lung. The following applies: 10 µM unless noted.
The next assay has as its system NCI-H322M lung. The conditions noted are these: 10 µM unless noted.
Another assay deals with HOP-62 NSCLC. The conditions noted are these: 10 µM unless noted.
A further assay concerns NCI-H522 lung. The conditions noted are these: 10 µM.
In another assay the test system is A549/ATCC NSCLC. The following applies: 10 µM unless noted.
The next assay deals with 786-0 renal. The following applies: 10 µM unless noted.
A further assay has as its system COLO 205 colon. The following applies: 10 µM unless noted.
The next assay has as its system NCI-H460 lung. The conditions noted are these: 10 µM unless noted.
The subject of the next assay is HOP-92 NSCLC. The following applies: 10 µM unless noted.

About 83,000 compounds went through this panel and 20% of them were active in at least one assay; those are over-represented in the sample as a whole.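 Treatment: one concentration, 48 hours, 96-well format. Scoring: percent growth, with anything below 10 considered active.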 Values without a mark were called inactive. Activity calls are given as the source filed them.

For `COc1ccc(Nc2[nH]n(C3=Nc4ccccc4Sc4ccccc43)c(=O)c2C#N)cc1`, the growth is 28.3% in the assay on NCI-H23 lung; 89.1% in the assay on NCI-H322M lung; 75.9% with HOP-62 NSCLC; 29.6% in the assay on NCI-H522 lung; 55.2% in the assay with A549/ATCC NSCLC; 64.7% in the assay on 786-0 renal. The growth in the assay with COLO 205 colon is 15.1%.
As for `Cc1nc2ccc(Cl)cc2n1C`, the growth in the assay with NCI-H23 lung was 107%; in the assay on NCI-H322M lung, 108%; in the assay on NCI-H460 lung, 109%; with HOP-92 NSCLC, 105%; in the assay on NCI-H522 lung, 90.2%; with A549/ATCC NSCLC, 103%. In addition, in the assay with 786-0 renal, the growth was 101%.
As for `Cc1cc(NS(=O)(=O)c2ccc(NC(=O)COc3ccc(-c4cc5ccccc5[nH]4)cc3)cc2)no1`, the growth in the assay on NCI-H23 lung was 22.4%; in the assay with HOP-62 NSCLC it was -11.3% (active); with NCI-H460 lung, 9.1% (active); in the assay on NCI-H522 lung, 20.8%; in the assay on A549/ATCC NSCLC, 30.1%; with 786-0 renal, 2.3% (active). Also, the growth in the assay with COLO 205 colon is -50.5% (active).
Turning to `CCCCc1ccc(NC(=O)C(F)(F)F)cc1`, the growth is 106% in the assay on NCI-H23 lung; 102% in the assay with HOP-62 NSCLC; 108% in the assay on NCI-H460 lung; 104% in the assay on HOP-92 NSCLC; 82% in the assay on NCI-H522 lung; 102% in the assay on A549/ATCC NSCLC. Further, the figures for the growth in the assay with 786-0 renal and in the assay with COLO 205 colon were 91.8% and 107%, respectively.
On to `O=C(CCc1nnc2sc(-c3ccccc3)nn12)c1nc2ccccc2[nH]1`, for which the growth in the assay on NCI-H23 lung is 79.7%; with HOP-62 NSCLC, 100%; with NCI-H460 lung, 99.8%; in the assay with NCI-H522 lung, 91.2%; in the assay on A549/ATCC NSCLC it was 99.3%; in the assay on 786-0 renal it was 103%. Besides, the growth in the assay with COLO 205 colon was 114%.
On to `C=C[C@H]1C[C@@H]2C[C@@H]3[C@H]4C/C=C\C(=O)NCCCC5NC(=O)C(=C(O)/C=C/[C@@H]4CC(=O)[C@H]3[C@@H]2[C@H]1C)C5=O` (some centres undefined), for which the growth in the assay on NCI-H23 lung is -8.31% (active); in the assay with HOP-62 NSCLC, -82.3% (active); in the assay on NCI-H460 lung, -69.4% (active); with HOP-92 NSCLC it was -85.7% (active); in the assay with NCI-H522 lung, 46.4%; in the assay on A549/ATCC NSCLC, -91% (active). In addition, the growth in the assay with COLO 205 colon is -82.9% (active).
For the compound `O=C(CCc1nnc2sc(/C=C\c3ccccc3)nn12)c1nc2ccccc2[nH]1`, the growth is 73.4% in the assay on NCI-H23 lung; 75.8% with HOP-62 NSCLC; 96.7% in the assay on NCI-H460 lung; 52.9% in the assay with HOP-92 NSCLC; 95.1% in the assay on NCI-H522 lung; 97.5% in the assay on A549/ATCC NSCLC. Moreover, the values for the growth with 786-0 renal and in the assay on COLO 205 colon were 89.7% and 90.7%, respectively.
With `Oc1cccc(Nc2nc(-c3ccccn3)cs2)c1`, the growth in the assay on NCI-H23 lung is 107%; in the assay with NCI-H322M lung, 94.6%; in the assay on HOP-62 NSCLC it was 98%; in the assay on HOP-92 NSCLC, 89%; with A549/ATCC NSCLC, 94.8%; in the assay on 786-0 renal it was 102%. For the same compound, the growth in the assay with COLO 205 colon was 103%.
As for `N#C/C(=C\c1ccc[nH]1)c1cc2ccccc2[nH]1`, the growth in the assay on NCI-H23 lung was 39.1%; in the assay on NCI-H322M lung, 87.5%; in the assay with HOP-62 NSCLC, 85.1%; in the assay with HOP-92 NSCLC, 76.9%; in the assay with A549/ATCC NSCLC it was 54.2%; in the assay on 786-0 renal, 93.4%. The growth in the assay on COLO 205 colon was 88.6%.
`O=c1onc(-c2ccccc2)c2ccccc12`: the growth in the assay with NCI-H23 lung is 104%; with HOP-62 NSCLC, 117%; in the assay with NCI-H460 lung, 109%; with HOP-92 NSCLC, 95.4%; in the assay on NCI-H522 lung it was 101%; in the assay with A549/ATCC NSCLC it was 109%. Also, the growth is 105% in the assay on 786-0 renal and 119% with COLO 205 colon.
Turning to `Nc1cc(Br)c(-c2nnc(CCC(=O)c3nc4ccccc4[nH]3)o2)c(Br)c1`, the growth is 70.8% in the assay with NCI-H23 lung; 82.2% with HOP-62 NSCLC; 102% in the assay with NCI-H460 lung; 26.3% in the assay with HOP-92 NSCLC; 24.6% in the assay on NCI-H522 lung; 90.7% in the assay with A549/ATCC NSCLC. Further, the growth in the assay on 786-0 renal was 85.8%; with COLO 205 colon it was 70.6%.
Regarding `FC(F)(F)Oc1ccc2c(c1)C[C@H]1C[C@@H](c3ccoc3)N2O1`, the growth is 96.5% with NCI-H23 lung; 117% in the assay with NCI-H322M lung; 114% with NCI-H460 lung; 82.8% in the assay on HOP-92 NSCLC; 99.6% in the assay with NCI-H522 lung; 92.1% with A549/ATCC NSCLC. The results for the growth in the assay with 786-0 renal and with COLO 205 colon were 105% and 110%, respectively.
Turning to `COC(=O)[C@H]1CCCN1C(=O)[C@H]1CCCN1C(=O)[C@@H](Cc1c[nH]c2ccccc12)NC(=S)Nc1cc(C(F)(F)F)cc(C(F)(F)F)c1`, the growth in the assay on NCI-H23 lung is 69.2%; with NCI-H322M lung, 32.8%; in the assay with HOP-62 NSCLC, 78.6%; in the assay with NCI-H522 lung, 85.7%; in the assay with A549/ATCC NSCLC it was 31%; with 786-0 renal, 62.5%. For the same compound, the growth in the assay on COLO 205 colon was 38.4%.
Consider `CCCCc1ccc(C(O)(CCN2CC3CCC(CC3)C2)c2ccccc2)cc1` (centres undefined), for which the growth was 87.7% in the assay on NCI-H23 lung; 106% in the assay with HOP-62 NSCLC; 107% in the assay with NCI-H460 lung; 75.4% in the assay on HOP-92 NSCLC; 84.2% in the assay with NCI-H522 lung; 96.2% in the assay with A549/ATCC NSCLC. Moreover, the growth with 786-0 renal was 85.9%; in the assay on COLO 205 colon, 80.9%.
